In PubChem BioAssay:

Test: Plasmodium falciparum growth inhibition, primary screen, strain 3D7, DAPI fluorescence, 100 nL (AID 1184);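 also: parasites grown inside human red blood cells in medium with human serum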
Details: P. falciparum 3D7 growth, 3 d, higher = more signal

In order of falling z-score:
1. COc1ccc(CCNC(=O)[C@@]2(Sc3ccc(C)cc3)CC(=O)N(Cc3cc(C(F)(F)F)cc(C(F)(F)F)c3)[C@@H]2c2ccc(CO)cc2I)cc1  0.725
2. CC(C)(C)OC(=O)CC[C@@]1(C(=O)O)N=C(c2ccc(OCCCO)cc2)O[C@@H]1c1ccccc1CN=[N+]=[N-]  0.664
3. CN(C)CCCCNC(=O)[C@H]1C[C@H]2C(=O)N[C@@H](CCCCN(C)C)C(=O)N2[C@H]1c1cccc(OCCO)c1  0.649
4. COCCOC(=O)N1C(=O)[C@@]2(c3cc(C#CCNC(N)=O)ccc31)[C@H](C(=O)N1CCCCCCC1)[C@H]1C(=O)O[C@H](c3ccccc3)[C@H](c3ccccc3)N1[C@@H]2c1ccc(O)cc1  0.178
5. CCCCN1CC=CC23O[C@@H]4/C=C\CCC(C)OC(=O)C4[C@H]2C(=O)N(CCCCCCO)[C@@H]3C1=O (stereo not given in full)  0.11
6. CC(=O)n1cc(C(O)C2C=CC3C(=O)N(Cc4ccccc4)C(=O)C3N2n2cnnc2)c2ccccc21 (stereo not given)  -0.15
7. C[N+](C)(C)CCCC[C@@H]1NC(=O)[C@@H]2C[C@H](C(=O)O)[C@H](c3ccc(O)cc3)N2C1=O  -0.195
8. CN(C)CCCN1C(=O)[C@@]2(c3ccc([N+](=O)[O-])cc3)CC(=O)N(CC34CC5CC(CC(C5)C3)C4)[C@@H]2c2ccc(CO)cc21  -0.428
9. O=C1OCC=C[C@H]2OC34C=CCN(Cn5nnc6ccccc65)C(=O)[C@H]3N(CCCCCCO)C(=O)[C@@H]4[C@@H]12 (stereo not given in full)  -0.508
10. CC(C)NC(=O)[C@@]1(C)c2ccccc2C(=O)N(C(C)C)[C@H]1c1ccc(CO)cc1  -0.568
11. CC1CC/C=C\[C@H]2OC34C=CCN(c5ccc6ccccc6c5)C(=O)[C@H]3N(C(CO)C(C)C)C(=O)[C@@H]4C2C(=O)O1 (stereo not given in full)  -0.571
12. O=C1O[C@@H](c2ccccc2)[C@@H](c2ccccc2)N2[C@@H](c3ccccc3OCCO)[C@]3(C(=O)Nc4ccccc43)[C@@H](C(=O)NC[C@H](O)c3ccccc3)[C@H]12  -0.692
13. COCC(=C=CC[C@H](O)c1cccc(OCCO)c1)C[C@H](O)c1ccccn1  -0.737
14. CC[C@H]1C2=C3C(CC[C@H]4C(OCc5ccc(F)cc5C(F)(F)F)OC[C@](C)([C@@H]34)N(C(=O)OC(C)(C)C)C2)C2COC(=O)OCC21 (stereo not given in full)  -0.749
15. COCCOC(=O)N1C(=O)[C@@]2(c3cc(C#Cc4ccc(OC)cc4)ccc31)[C@H](C(=O)NC[C@H](O)c1ccccc1)[C@H]1C(=O)O[C@H](c3ccccc3)[C@H](c3ccccc3)N1[C@@H]2c1ccc(O)cc1  -0.754
16. C#CCNC(=O)[C@H](Cc1ccccc1)NC(=O)[C@@H](N=[N+]=[N-])C(C)C  -0.765
17. CCCC[C@@H]1C[C@H]1[C@@H](NC(=O)c1cccnc1)c1ccc(-c2ccccc2)cc1  -0.814
18. CC(C)CNC(=O)[C@@]1(c2ccc([N+](=O)[O-])cc2)CC(=O)N(C2CCCCC2)[C@@H]1c1ccc(CO)cc1I  -0.923
19. CCOC(=O)[C@H]1C/C=C/C[C@H](C(=O)OCC)C(=O)O[C@H]2[C@@H](OC)O[C@H](CO)[C@@H](OC(=O)CCc3ccccc3)[C@@H]2OC1=O  -1.24
20. COCCOC(=O)N1C(=O)[C@@]2(c3cc(C#CC4=CCCCC4)ccc31)[C@H](c1ccc(O)cc1)N1[C@H](c3ccccc3)[C@H](c3ccccc3)OC(=O)[C@H]1[C@@H]2C(=O)Nc1nc2ccccc2s1  -1.32
21. CC(C)(C)OC(=O)CC[C@]1(C(=O)O)N=C(c2ccc(OCCCO)cc2)O[C@H]1c1ccccc1  -1.62
22. C=CCOC(=O)[C@H]1[C@@H]2C(=O)O[C@@H](c3ccccc3)[C@@H](c3ccccc3)N2[C@@H](c2ccc(OCCOC(=O)[C@H]3C[C@H]4C(=O)N[C@@H](Cc5ccccc5)C(=O)N4[C@H]3c3cccc(OCCO)c3)cc2)[C@]12C(=O)Nc1ccc(I)cc12  -1.65
23. COC(=O)[C@@]1(Cc2ccc(OC)cc2)[C@H]2c3cc(C(=O)N(C)C)n(CCc4c[nH]c5ccc(O)cc45)c3C[C@H]2CN1C(=O)c1ccccc1  -1.73
24. COc1cc2c(cc1O)C(C)N(Cc1cc3c(cc1Br)OCO3)CC2 (stereo not given)  -2.03
25. C=CCNC(=O)[C@@H]1[C@H]2C(=O)O[C@H](c3ccccc3)[C@H](c3ccccc3)N2[C@H](c2ccccc2OCCO)[C@@]12C(=O)N(C(=O)OCCOC)c1ccc(C#CC3=CCCCC3)cc12  -2.08
26. C=C(C(=O)CC[C@H](OC(=O)c1cccnc1)c1cccc(OCCO)c1)C(C)C  -2.09
27. COc1ccc([Si](C)(C)[C@@H]2[C@@H](CC(=O)N3CCC[C@H]3CO)O[C@]3(C(=O)N(Cc4ccc(N5C(=O)c6cccc7cccc5c67)cc4)c4ccccc43)[C@H]2C)cc1  -2.09
28. CO[C@H]1O[C@H](CO)[C@@H](OC(=O)Nc2ccccc2-c2ccccc2)[C@H](OC(=O)Nc2ccc3c(c2)OCO3)[C@@H]1OC(=O)Nc1ccc2c(c1)OCO2  -2.17
29. COc1ccc([Si](C)(C)[C@H]2[C@H](CCn3cc(CCO)nn3)O[C@@]3(C(=O)N(Cc4ccc(N5C(=O)c6cccc7cccc5c67)cc4)c4ccccc43)[C@@H]2C)cc1  -2.28
30. C=CC[C@]12N=C(c3ccc(OCCCO)cc3)O[C@H]1c1ccccc1N(C)C2=O  -2.33
31. CCCCC(=C=CC[C@@H](O)c1ccc(OCCO)cc1)C[C@@H](O)COCc1ccccc1  -2.73
32. CC(C)C(=C=CC[C@H](O)c1ccc(OCCO)cc1)C[C@H](O)c1cc(Cl)cc(Cl)c1O  -2.74
33. COc1ccc([Si](C)(C)[C@@H]2[C@@H](CCn3cc([C@H](O)c4ccccc4)nn3)O[C@]3(C(=O)N(Cc4ccc(N5CCOC5=O)cc4)c4ccccc43)[C@H]2C)cc1  -2.78
34. C=C(COC)/C(=C/C[C@@H](OC(=O)c1ccncc1)c1cccc(OCCO)c1)c1cnc2ccccc2c1  -2.79
35. C=C(CCCC)/C(=C/C[C@@H](OC(=O)c1ccncc1)c1cccc(OCCO)c1)c1cnc2ccccc2c1  -3.03
